From PubChem BioAssay
SW480 rerep: inducers of DNA re-replication in SW480 colon cancer cells | AID 624297 | Potency, µM (titrated, usually from 46.1 µM), hits mostly activators | SW480 DNA re-replication, Hoechst DNA content imaging, 48 h | hit rate 1.8% among 340,000; note: nearly all actives have a fitted effect of over 55% in size
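Per well, 250 cells were exposed to pinned compound for 48 hr. Nuclear DNA was visualised with Hoechst (40 min, 37 C) and total object intensity recorded by fluorescence scanning.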
RGS4 inh: human RGS4 inhibition; P49798; Transcreener GDP fluorescence polarization, RGS4-accelerated GTP hydrolysis; Potency, µM (doses to about 114 µM), most hits filed as inhibitors; hit rate 0.039% among 390,000; AID 504845; note: nearly all actives have a fitted effect of over 75% in size
Target sequence (P49798 whole entry, looked up): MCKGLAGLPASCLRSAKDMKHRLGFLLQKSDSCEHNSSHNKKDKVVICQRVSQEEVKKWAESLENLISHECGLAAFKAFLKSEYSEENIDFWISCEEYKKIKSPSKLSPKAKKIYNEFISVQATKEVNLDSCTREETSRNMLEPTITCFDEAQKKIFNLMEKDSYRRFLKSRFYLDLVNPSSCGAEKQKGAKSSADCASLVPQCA
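MLSMR compounds (23 nl, pin-transferred) preincubated 10 min at room temperature with a 500nM (2x) first reagent, then RGS4 at 900nM (2x) plus Transcreener GDP mix added; fluorescence polarization (620/688 nm) read before and after 90 min at 30 °C.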
KB-V1 cytotox: kills drug-selected multidrug resistant KB-V1 cells | KB-V1 MDR cells viability, CellTiter-Glo, 72 h | Potency, µM (top dose mostly 46.1 µM), hits mostly cytotoxic | hit rate 3.4% among 400,000 | AID 1347076; note: nearly all actives have a fitted effect of over 60% in size
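Compound-treated KB-V1 multidrug-resistant cells, 72 h, 37 degrees C; viability by CellTiter-Glo. Fitted qHTS curves give the values.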
TSG101-PTAP inh: blocks PTAP/TSG101 interaction to inhibit HIV-1 budding; Q99816; Fluorescence polarization, FITC-PTAP peptide / Tsg101 binding; Potency, µM (top dose mostly 115 µM), actives largely listed as inhibitors; 340,000 tested, under 10 active; active = well fitted inhibition curve with a large enough effect in the main read-out, with a control signal flat, not every such curve was filed as active; inconclusive = small, poorly fitted or top-dose-only effect, or effect the other way, or a change in a side signal; inactive = no such curve, though single readings can be large or run the other way
Target sequence (Q99816 whole entry, looked up): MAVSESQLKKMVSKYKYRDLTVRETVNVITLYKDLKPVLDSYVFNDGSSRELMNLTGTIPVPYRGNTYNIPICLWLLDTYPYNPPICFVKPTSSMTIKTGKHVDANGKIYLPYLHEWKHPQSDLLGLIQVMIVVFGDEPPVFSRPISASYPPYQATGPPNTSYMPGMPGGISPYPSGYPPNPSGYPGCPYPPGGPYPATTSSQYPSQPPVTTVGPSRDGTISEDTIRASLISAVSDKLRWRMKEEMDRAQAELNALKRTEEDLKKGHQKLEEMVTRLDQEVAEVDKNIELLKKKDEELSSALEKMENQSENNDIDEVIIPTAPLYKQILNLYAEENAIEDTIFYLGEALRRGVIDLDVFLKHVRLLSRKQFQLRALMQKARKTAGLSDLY
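FP read-out: FITC-PTAP peptide, 50 nM final, binding Tsg101 binding domain, 10 uM final; 20 min, r.t.; 10 mM HEPES pH 7.5, 0.15 M NaCl, 0.01% Tween 20, 3 mM EDTA, 0.1 mM TCEP.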
KB-3-1 cytotox: kills parental KB-3-1 adenocarcinoma cells | AID 1347075 | hit rate 1.4% among 400,000 | KB-3-1 viability, CellTiter-Glo ATP luminescence, 72 h | Potency, µM (titrated, usually from 46.1 µM), most hits filed as cytotoxic; note: nearly all actives have a fitted effect of over 60% in size
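Parental KB-3-1 adenocarcinoma cells in phenol-red-free DMEM with 10% FBS were pin-treated with compounds at several concentrations, incubated 72 h at 37 °C, and viability read by CellTiter-Glo luminescence; concentration-effect curves were fitted after normalization.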
MCF10A rerep: induces DNA re-replication in MCF 10a normal breast cells. Potency, µM (highest dose often 46.1 µM), hits mostly activators. hit rate 2.9% among 350,000. MCF 10A DNA re-replication, Hoechst nuclear intensity, 48 h; note: nearly all actives have a fitted effect of over 50% in size
Numbers stand for hits; [ ] = remark or other dose. The list is not random: actives were taken first. Their share in the collection is about 6.6%. Unless noted, calls come from the whole dose curve; as a rule, active = well fitted curve in the direction sought with a large enough effect; inconclusive = small, poorly fitted or top-dose-only effect, or another doubt; inactive = no such curve, though single readings can be large; an effect the other way counts as inactive or inconclusive.

What do the screens show for `COc1ccc(C2=Nc3ccc(OC(F)(F)F)cc3NC(c3cccnc3)=N2)cc1`?
RGS4 inh: inactive; KB-V1 cytotox: inactive; KB-3-1 cytotox: inactive

How did O=C(N/N=C/c1ccsc1)c1cc(-c2cccs2)nc2ccccc12 do in these assays?
SW480 rerep: 6.5µM; RGS4 inh: inactive; KB-V1 cytotox: 13µM; TSG101-PTAP inh: inactive; KB-3-1 cytotox: inconclusive; MCF10A rerep: 5.8µM

Results for Clc1ccccc1Cn1cccc1C1=NC(Cc2ccccc2)CO1 (configuration not stated) ?
RGS4 inh: inactive; KB-V1 cytotox: inactive; KB-3-1 cytotox: inactive

What do the screens show for `COc1ccc(NC(=O)CN(C)C(=O)c2ccc(N3CCCCC3)c([N+](=O)[O-])c2)cc1`?
SW480 rerep: inactive; RGS4 inh: inactive; KB-V1 cytotox: inconclusive; TSG101-PTAP inh: inactive; KB-3-1 cytotox: inactive; MCF10A rerep: inactive

Results for CC(Oc1cccc(Cl)c1)C(=O)Nc1nc(-c2ccccn2)cs1 (configuration not stated) ?
SW480 rerep: 6.5µM; RGS4 inh: inconclusive; KB-V1 cytotox: inactive; TSG101-PTAP inh: inactive; KB-3-1 cytotox: inconclusive; MCF10A rerep: inactive

How did CCOc1ccc(NC(=O)c2cccc(OC(=S)N3CCC(C)CC3)c2)cc1 do in these assays?
SW480 rerep: inactive; RGS4 inh: inactive; KB-V1 cytotox: 18µM; TSG101-PTAP inh: inactive; KB-3-1 cytotox: inactive; MCF10A rerep: inactive

How did CC(C)(C)c1ccc(S(=O)(=O)N2CCN(CCC#N)CC2)cc1 do in these assays?
SW480 rerep: inactive; RGS4 inh: inactive; KB-V1 cytotox: inactive; TSG101-PTAP inh: inactive; KB-3-1 cytotox: inactive; MCF10A rerep: inactive

What do the screens show for `O=C(NC(=S)Nc1ccc(N2CCOCC2)cc1)c1ccccc1`?
SW480 rerep: inactive; RGS4 inh: inactive; KB-V1 cytotox: inactive; TSG101-PTAP inh: inactive; KB-3-1 cytotox: inactive; MCF10A rerep: inactive

How did CCn1ccc2cc(S(=O)(=O)N3CCCN(C(=O)Nc4ccc(C)c(F)c4)CC3)ccc21 do in these assays?
RGS4 inh: inactive; KB-V1 cytotox: inconclusive; KB-3-1 cytotox: inconclusive

Results for c1ccc(-c2nnc(CSc3nc4ccccc4[nH]3)o2)cc1 ?
SW480 rerep: inactive; RGS4 inh: inactive; KB-V1 cytotox: 13µM; TSG101-PTAP inh: inactive; KB-3-1 cytotox: inactive; MCF10A rerep: inactive

Results for CCC1CCCCN1CCCNC(=O)c1[nH]c2ccccc2c1Sc1ccc(Cl)cc1 (configuration not stated) ?
RGS4 inh: inactive; KB-V1 cytotox: inactive; KB-3-1 cytotox: inactive

What do the screens show for `CCOC(=O)c1cccc(Nc2ncnc3ccccc23)c1`?
SW480 rerep: inactive; RGS4 inh: inactive; KB-V1 cytotox: 12µM; TSG101-PTAP inh: inactive; KB-3-1 cytotox: inactive; MCF10A rerep: inactive

How did CC(C)(C)OC(=O)N1CCC(c2c(C(=O)N3CCN(C(=O)c4ccco4)CC3)cnn2-c2cccc(F)c2)CC1 do in these assays?
RGS4 inh: inactive; KB-V1 cytotox: inactive; KB-3-1 cytotox: inactive

What do the screens show for `Cc1cccn2c(=O)c3cc(C(=O)NCc4ccccc4)c(=N)n(CCCN4CCOCC4)c3nc12`?
SW480 rerep: 5.2µM; RGS4 inh: inactive; KB-V1 cytotox: inactive; TSG101-PTAP inh: inactive; KB-3-1 cytotox: inconclusive; MCF10A rerep: inactive

What do the screens show for `Cc1cc(C)c2nc(SCC(=O)N3CC(=O)Nc4ccccc43)c(C#N)cc2c1`?
SW480 rerep: 1.3µM; RGS4 inh: inactive[11.4 µM]; KB-V1 cytotox: 0.73µM; TSG101-PTAP inh: inactive; KB-3-1 cytotox: 0.65µM; MCF10A rerep: 0.82µM

How did COc1ccc(NC(=O)c2ccccc2Oc2ccccc2)c(OC)c1 do in these assays?
SW480 rerep: inactive; RGS4 inh: inactive; KB-V1 cytotox: inactive; TSG101-PTAP inh: inactive; KB-3-1 cytotox: inactive; MCF10A rerep: 26µM

Results for CC(C)c1ccc(S(=O)(=O)NCc2ccc3c(c2)CCN3C(=O)c2ccccc2)cc1 ?
RGS4 inh: inactive

What do the screens show for `CCCn1cc(S(=O)(=O)c2ccc(Cl)cc2)c(=O)c2cc(OC)ccc21`?
SW480 rerep: inconclusive; RGS4 inh: inactive; KB-V1 cytotox: 7.31µM; TSG101-PTAP inh: inactive; KB-3-1 cytotox: inconclusive; MCF10A rerep: inconclusive

Results for COc1ccc(C2(OC)Oc3cc(OC)ccc3C(=O)C2(O)OC)cc1 (configuration not stated) ?
SW480 rerep: inactive; RGS4 inh: inactive; KB-V1 cytotox: 2.9µM; TSG101-PTAP inh: inactive; KB-3-1 cytotox: inconclusive; MCF10A rerep: inconclusive

What do the screens show for `COc1ccc(S(=O)(=O)NCCc2csc3nc(-c4ccc(OC)c(OC)c4)nn23)cc1C`?
RGS4 inh: inactive

What do the screens show for `CC(C)Cn1c(=S)[nH]c2cc(C(=O)NCc3ccccc3F)ccc2c1=O`?
SW480 rerep: inactive; RGS4 inh: inactive; KB-V1 cytotox: inconclusive; TSG101-PTAP inh: inactive; KB-3-1 cytotox: inactive; MCF10A rerep: 15µM

What do the screens show for `C=CCNc1ncnc2c1[nH]c1ccc(C)cc12`?
SW480 rerep: inactive; RGS4 inh: inactive; KB-V1 cytotox: inconclusive; TSG101-PTAP inh: inactive; KB-3-1 cytotox: inconclusive; MCF10A rerep: inconclusive

Results for S=C1SCN(CC2CC2)CN1CC1CC1 ?
SW480 rerep: 5.8µM; RGS4 inh: inactive; KB-V1 cytotox: inactive; TSG101-PTAP inh: inactive; KB-3-1 cytotox: inactive; MCF10A rerep: inactive

Results for CCCCOc1ccc(C(=O)N2CCN(CCc3ccncc3)CC2)cc1 ?
RGS4 inh: inactive; KB-V1 cytotox: inactive; KB-3-1 cytotox: inactive

Results for O=C(Cn1cnc2sc3c(c2c1=O)CCCC3)NCC(=O)Nc1c(F)cccc1F ?
SW480 rerep: 16µM; RGS4 inh: inactive; KB-V1 cytotox: inactive; TSG101-PTAP inh: inactive; KB-3-1 cytotox: inactive; MCF10A rerep: inactive

Results for COc1ccc(CN(C(=O)/C=C/C(=O)c2ccc(OC)cc2O)C(C(=O)NC2CCCCC2)c2ccncc2)cc1 (configuration not stated) ?
SW480 rerep: inconclusive; RGS4 inh: inactive; KB-V1 cytotox: 2.6µM; TSG101-PTAP inh: inactive; KB-3-1 cytotox: inactive; MCF10A rerep: inactive

Results for C=CCn1c(SCC(=O)c2cccs2)nc2sc(C)cc2c1=O ?
SW480 rerep: inactive; RGS4 inh: inactive; KB-V1 cytotox: 7.31µM; TSG101-PTAP inh: inactive; KB-3-1 cytotox: inactive; MCF10A rerep: inconclusive

How did N#Cc1c(-n2ncnc2-c2cccc(Cl)c2)sc2c1CCCCC2 do in these assays?
RGS4 inh: inactive; KB-V1 cytotox: inactive; KB-3-1 cytotox: inactive

What do the screens show for `CC(C)COc1ccc(C(=O)Nc2onc3c2CCCC3)cc1`?
RGS4 inh: inactive; KB-V1 cytotox: inactive; KB-3-1 cytotox: inactive

Results for CSc1ccc(CCNC(=O)Cn2ncn3c(cc4ccccc43)c2=O)cc1 ?
RGS4 inh: inactive

What do the screens show for `O=C(NCc1ccco1)C(c1ccco1)N(Cc1cccs1)C(=O)Cn1nnc2ccccc21` (configuration not stated)?
SW480 rerep: inactive; RGS4 inh: inactive; KB-V1 cytotox: inactive; TSG101-PTAP inh: inactive; KB-3-1 cytotox: inactive; MCF10A rerep: inactive
